We go through 9 molecules from PubChem BioAssay.

The structures appear in SMILES notation. The list shows a part of the results. Active and inactive are the calls of the source.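 How the source made its calls, unless noted: active means mean inhibition across four replicates of at least 40 percent at the single tested concentration; inactive means the rest.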

Sequence of Tumor necrosis factor receptor superfamily member 10B (Homo sapiens) (O14763 whole entry, looked up): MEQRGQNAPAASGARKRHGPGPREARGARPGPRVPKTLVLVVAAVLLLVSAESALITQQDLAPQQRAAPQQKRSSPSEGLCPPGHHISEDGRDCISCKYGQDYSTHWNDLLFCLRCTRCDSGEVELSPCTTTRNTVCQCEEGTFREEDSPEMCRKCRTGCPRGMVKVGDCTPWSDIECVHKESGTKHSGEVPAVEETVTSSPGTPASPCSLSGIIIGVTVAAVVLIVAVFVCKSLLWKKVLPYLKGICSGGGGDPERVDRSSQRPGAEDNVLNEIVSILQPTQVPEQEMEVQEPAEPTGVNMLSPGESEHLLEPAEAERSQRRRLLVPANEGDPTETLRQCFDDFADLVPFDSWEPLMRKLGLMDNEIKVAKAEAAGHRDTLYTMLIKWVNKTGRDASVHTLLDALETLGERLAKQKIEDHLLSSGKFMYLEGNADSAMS

System in one test: not listed separately
Briefly: HIF-2a reporter inhibitor retest, confirmation, luminescence, 786-0 RCC cells (AID 651580). The following applies: HIF-2a luciferase reporter luminescence, overnight, at 18.8 µM, stronger effect = higher value.
As for `O=C(/C(=C/c1cccc(Cl)c1)c1nc2ccccc2[nH]1)c1ccccc1`, the inhibition was 26.3% (inactive).
For `Cc1cc(C)nc(S/C=C/C(=O)c2ccccc2)n1`, the inhibition was 58.6% (active).
The same measure, in the same setting: the value for `CC1=CC(C)(C)Nc2ccc(OC(=O)CN3C(=O)C4CCCCC4C3=O)cc21` (stereo not given) was 86.9% (active); that for `Cc1cccc(-n2ncc(Cl)c(Cl)c2=O)c1` was 26.4% (inactive).
On the same count and under the same terms, the value for `O=C1C=CC(=O)N1c1ccc(N2CCCCC2)cc1` was 17.3% (inactive); that for `O=C(CCl)Nc1cccc(CP(=O)(c2ccccc2)c2ccccc2)c1` was 22.9% (inactive).

System in the next test: not listed separately
Briefly: HIF-1a luciferase reporter signal reduction – MiaPaCa-2 cells, single concentration, counter-screen for HIF-2a inhibitor project, confirmation (AID 651589;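 active means mean inhibition of the reporter signal across four replicates at the single tested dose of 50% or more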). The note with it: MiaPaCa-2 HIF-1a luciferase reporter, desferoxamine, overnight; at 18.8 µM; stronger effect = higher value.
In the case of `O=C(/C(=C/c1cccc(Cl)c1)c1nc2ccccc2[nH]1)c1ccccc1`, the inhibition was 105% (active).
`Cc1cc(C)nc(S/C=C/C(=O)c2ccccc2)n1`: the inhibition was 98.9% (active).
In the case of `CC1=CC(C)(C)Nc2ccc(OC(=O)CN3C(=O)C4CCCCC4C3=O)cc21` (stereo not given), the inhibition was 86.2% (active).
With `Cc1cccc(-n2ncc(Cl)c(Cl)c2=O)c1`, the inhibition is 101% (active).
In the case of `O=C1C=CC(=O)N1c1ccc(N2CCCCC2)cc1`, the inhibition is -4.26% (inactive).
Consider `O=C(CCl)Nc1cccc(CP(=O)(c2ccccc2)c2ccccc2)c1`, for which the inhibition was 51.3% (active).

A further test has as its target Tumor necrosis factor receptor superfamily member 10B (Homo sapiens) (UniProt O14763). Briefly: caspase-8 TRAIL sensitization, hit retest, confirmation, cell-based, NB7+caspase-8, with/without TRAIL, luminescence panel (AID 651596; in the data active means activity above about 50%). The note with it: NB7 neuroblastoma + caspase-8, TRAIL sensitization, luminescence viability, with TRAIL, mean of runs, at 10 µM, stronger effect = higher value.
Take `Cc1cccc(-n2ncc(Cl)c(Cl)c2=O)c1`: the activity is 99.6%.
Consider `COc1cc(NC(=O)c2cncc(-c3ccc(C#N)cc3)c2)cc(C(=O)Nc2cccc(C(F)(F)F)c2)c1`, for which the activity was 54.6%.
With `O=C(Nc1ccc(OC(F)(F)F)cc1)c1ccc2c(c1)no[n+]2[O-]`, the activity came out at 90%.
For `CCOC(=O)c1c(NC(=O)CCl)sc(C(=O)N(CC)CC)c1C`, the activity came out at 95.3%.

System in a further test: not listed separately
The description is as above. The following applies: NB7 neuroblastoma + caspase-8, without TRAIL, luminescence viability, without TRAIL, mean of runs, at 10 µM.
For `Cc1cccc(-n2ncc(Cl)c(Cl)c2=O)c1`, the activity came out at 99.7%.
With `COc1cc(NC(=O)c2cncc(-c3ccc(C#N)cc3)c2)cc(C(=O)Nc2cccc(C(F)(F)F)c2)c1`, the activity stood at 26.9%.
In the case of `O=C(Nc1ccc(OC(F)(F)F)cc1)c1ccc2c(c1)no[n+]2[O-]`, the activity is 96.8%.
Regarding `CCOC(=O)c1c(NC(=O)CCl)sc(C(=O)N(CC)CC)c1C`, the activity is 93.8%.

One may read the inhibition as the change of the read-out against control, counted positive when it falls.
